Measured values published in PubChem BioAssay AID1259374 (The Scripps Research Institute Molecular Screening Center, 2018).
In all, about 650,000 compounds went through this assay and about 5,900 (0.91%) were called active. Rule as the data show it: active = inhibition above about 50%; inactive = the rest. Only a selection was taken, and actives are over-represented in it overall.

molecular target: Microphthalmia-associated transcription factor (Homo sapiens) (UniProt O75030); test: MITF inhibitors, primary screen, biochemical, AlphaScreen, human (AID 1259374); conditions: AlphaScreen MITF homodimerization, bead proximity signal; at 2.6 µM; stronger effect = higher value;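 also: 0% = vehicle wells with protein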
Sequence (O75030 whole entry, looked up): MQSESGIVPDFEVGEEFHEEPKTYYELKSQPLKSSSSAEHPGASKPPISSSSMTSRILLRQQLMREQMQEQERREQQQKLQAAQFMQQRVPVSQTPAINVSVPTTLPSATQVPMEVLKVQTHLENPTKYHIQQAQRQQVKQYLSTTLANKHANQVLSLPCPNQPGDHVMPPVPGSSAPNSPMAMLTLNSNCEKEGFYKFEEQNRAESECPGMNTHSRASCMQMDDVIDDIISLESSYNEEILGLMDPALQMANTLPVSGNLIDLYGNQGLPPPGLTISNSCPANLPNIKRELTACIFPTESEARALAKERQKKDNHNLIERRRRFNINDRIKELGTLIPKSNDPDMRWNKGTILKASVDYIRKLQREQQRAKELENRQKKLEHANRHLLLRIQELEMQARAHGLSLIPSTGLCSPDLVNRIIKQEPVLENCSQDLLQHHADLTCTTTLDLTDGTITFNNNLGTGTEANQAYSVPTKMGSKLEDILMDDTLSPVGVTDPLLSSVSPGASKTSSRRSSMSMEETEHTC

| Structure (SMILES) | inhibition |
| --- | --- |
| Cc1cccc(NC(=O)CC[C@H]2CN(Cc3ccccc3)CC[C@H]2N(C)C)c1 | -2.16% (inactive) |
| c1cc2c(cc1Cn1nnnc1CN1CCN(C3CCCC3)CC1)OCO2 | 7.92% (inactive) |
| COc1cccc2c1OC1(CCN(C(=O)Cc3cccs3)CC1)OC2 | 0.59% (inactive) |
| O=C(Nc1cncc(-c2ccncc2)c1)C1COc2cc3ccccc3cc2O1 (centres undefined) | 3.75% (inactive) |
| COc1cc(CNCc2ccc3c(c2)OCO3)c([N+](=O)[O-])cc1OC | 6.83% (inactive) |
| CC(C)NC(=O)Cn1nc(SCc2ccccn2)nc1N | 2.01% (inactive) |
| CCOC(=O)C1=C(C)N=C2SCC(=O)N2C1c1cc(OC)c(OC)c(OC)c1 (centres undefined) | 15.1% (inactive) |
| Clc1cccc(N2CCN(Cc3cccnc3)CC2)c1 | 49.8% (inactive) |
| COc1ccc(OC)c(CN2CCN(C3CCCCCC3)CC2)c1 | 49.2% (inactive) |
| O=C(NC1CSC/C1=N\Nc1cc([N+](=O)[O-])cc([N+](=O)[O-])c1)c1ccccc1 (centres undefined) | 18% (inactive) |
| COCCN1C(=O)/C(=C/c2cc(OC)c(O)c([N+](=O)[O-])c2)SC1=S | 14.8% (inactive) |
| Cc1cc(Br)ccc1OCCN1CCNCC1 | 36.3% (inactive) |
| Cc1ccc(C)n1C(Cc1ccccc1)C(=O)O (centres undefined) | 66.9% (active) |
| CCN(CC)c1ccc(NC(=O)c2ccc(OC)cc2)c(C)c1 | -6.58% (inactive) |
| CCc1ccc(NC(=O)Nc2ccccc2)cc1 | 7.42% (inactive) |
| O=C1NC(c2ccccc2[N+](=O)[O-])C(C(=O)c2cccs2)C(O)(C(F)(F)F)N1 (centres undefined) | 58.9% (active) |
| OC1CCCN(Cc2cccc(Cl)c2)C1 (centres undefined) | -10.4% (inactive) |
| CC1CCN(C(=O)CSc2nc3c(c(=O)n2CCc2ccccc2)SCC3)CC1 | -10.8% (inactive) |
| Cc1ccc(S(=O)(=O)NC(=NC(CC(=O)O)C(=O)O)c2ccccc2)cc1 (centres undefined) | -0.64% (inactive) |
| OCCN1CCN(C(c2ccc(F)cc2)c2ccc3cccnc3c2O)CC1 (centres undefined) | 50.6% (active) |
| COc1ccccc1N1C(=O)c2ccc(C(=O)NN3C(=O)c4ccccc4C3=O)cc2C1=O | 11.1% (inactive) |
| COc1cc(OC)c(OC)cc1CN1CCN(Cc2ccc(F)cc2)CC1 | 64% (active) |
| CC1CCC2C(=O)N(C(CC(=O)O)c3ccco3)C(=O)C2C1 (centres undefined) | 32.9% (inactive) |
| Cc1ccc(/C=C(\C#N)C(N)=O)c(C)c1 | 6.24% (inactive) |
